Data from PubChem BioAssay (Tox21).
Inconclusive results are not listed. Where a call stands in place of a potency, no number is given. Activity calls are given as the source filed them. The call rests on the fitted dose curve; in most records, active means well fitted cell-killing curve with a large enough effect in the repeat runs; inconclusive means weak or mixed curves, or effect the other way; inactive means flat fitted curve, though single readings scatter.

test: qHTS RealTime-Glo MT Cell Viability Assay in HEK293 cells - 24 hour (AID 1224886); details: RealTime-Glo luminescence; series mostly up to 76.8 µM; further: top concentration of the series differs between compounds; nearly all actives have a fitted effect of over 50% in size
Description: National Center for Advancing Translational Sciences [NCATS]
NIH Chemical Genomics Center [NCGC]
U.S. Environmental Protection Agency [EPA]
National Institutes of Environmental Health Sciences [NIEHS]
National Toxicology Program [NTP]
U.S. Food and Drug Administration [FDA]
Measure of cell viability is critical in the cell-base assay. Analysis of cell viability is necessary for the characterization of cell responses to cytotoxic drugs and environmental stress. A RealTime-Glo MT Cell Viability Assay to monitor cell viability in real time of continues cell culture during 40 hours of compound treatment was used to screen Tox21 10K library compounds in Hek293 cells. The RealTime-Glo MT Cell Viability Assay is a nonlytic, homogeneous, bioluminescent method to measure cell viability in real time using a simple, plate-based method. The assay involves adding NanoLuc luciferase and a cell-permeant prosubstrate to cells in culture. Viable cells reduce the proprietary prosubstrate to generate a substrate for NanoLuc luciferase. This substrate diffuses from cells into the surrounding culture medium, where it is rapidly used by the NanoLuc Enzyme to produce a luminescent signal. The signal correlates with the number of viable cells, making the assay well suited for cytotoxicity studies.
Tox21 Assay Protocol Summary:
The mixture of Hek293 cell suspension and reagents were dispensed at 600cells/6 ul/well in 1536-well tissue culture treated black solid bottom plates using a Multidrop dispenser. After the assay plates were incubated at a 37 C/5% CO2 incubator for 5 hours, 23 nL of compounds dissolved in DMSO, positive and negative controls was transferred to the assay plate by a pintool work station. The plates were incubated at 37 C for 40 hours. The luminescence intensity were measured at 0h, 8h, 16h, 24h, 32h and 40h time points using ViewLux plate reader during compound treatment.

SMILES	Potency	activity change, negative = cytotoxicity
CC1=CCC(O)(C(C)C)CC1 (stereo not given)	inactive	–
C[C@H]1[C@H](NC(=O)/C(=N/OC(C)(C)C(=O)O)c2csc(N)n2)C(=O)N1S(=O)(=O)O (stereo in doubt)	inactive	–
O=C(O)c1cn(C2CC2)c2cc(N3CCNCC3)c(F)cc2c1=O	inactive	–
CC(=O)Nc1ccc(OCC(O)CNC(C)C)cc1 (stereo not given)	inactive	–
Nc1ccn([C@@H]2O[C@H](CO)[C@@H](O)C2O)c(=O)n1 (stereo not given in full)	inactive	–
Cc1coc2ccccc2c1=O	inactive	–
CCCC[N+](C)(CCCC)CCCC	inactive	–
CCC1C(=O)OCC1Cc1cncn1C (stereo not given)	inactive	–
Cc1ncc([C@@H](CCCCCCc2ccc3c(n2)NCCC3)CC(=O)O)cn1	inactive	–
Cc1nc2ccc(CN(C)c3ccc(C(=O)N[C@@H](CCC(=O)O)C(=O)O)s3)cc2c(=O)[nH]1	inactive	–
CC[C@H]1OC(=O)[C@H](C)[C@@H](O[C@H]2C[C@@](C)(OC)[C@@H](O)[C@H](C)O2)[C@H](C)[C@@H](O[C@@H]2O[C@H](C)C[C@H](N(C)C)[C@H]2O)[C@](C)(OC)C[C@@H](C)C(=O)[C@H](C)[C@@H](O)[C@]1(C)O	inactive	–
CCCCOCCOC(=O)COc1cc(Cl)c(Cl)cc1Cl	inactive	–
CCCCc1nc(Cl)c(CO)n1Cc1ccc(-c2ccccc2-c2nn[nH]n2)cc1	inactive	–
[Ca+2]	inactive	–
CC(C)(C)OC(=O)c1cccc(N)c1	inactive	–
O=C(O)CC(C(=O)O)S(=O)(=O)O (stereo not given)	inactive	–
COCCOC[C@H](CC1(C(=O)NC2CCC(C(=O)O)CC2)CCCC1)C(=O)Oc1ccc2c(c1)CCC2 (stereo not given in full)	inactive	–
Cc1cccc(C)c1NC(=O)CC12CCCN1CCC2	inactive	–
O=[N+]([O-])c1ccc(/C=N\O)o1	inactive	–
O=C(c1ccccc1)C1(O)CCCCC1	inactive	–

SMILES	Potency	activity change, negative = cytotoxicity
CCN1C=CN(C)C1C (stereo not given)	inactive	–
Clc1cc(Cl)c(Cl)nc1Cl	inactive	–
CN(C)[C@@H]1C(=O)C(C(=O)NCN2CCCC2)=C(O)[C@@]2(O)C(=O)C3=C(O)c4c(O)cccc4[C@@](C)(O)C3C[C@@H]12 (stereo not given in full)	inactive	–
CCO[Si](OCC)(OCC)c1ccccc1	inactive	–
C=CC(=O)OCCCl	inactive	–
CC(C)[C@H]1CC[C@@H](C)CC1=O	inactive	–
NC(N)=NCCN1CCCCCCC1	–	-3.39% [at 0.29 µM] (inactive)
C=C[Si](OC(C)=O)(OC(C)=O)OC(C)=O	inactive	–
CC[N+](C)(CC)CCOC(=O)C1c2ccccc2Oc2ccccc21	inactive	–
CCOc1ccc2nc(S(N)(=O)=O)sc2c1	inactive	–
CCC(C)(CCCC(C)C)OC(C)=O (stereo not given)	inactive	–
Cc1onc(-c2c(Cl)cccc2Cl)c1C(=O)Cl	inactive	–
COc1cc(-c2ccc(=O)[nH]n2)ccc1OC(F)F	inactive	–
CCCCS(=O)(=O)N[C@@H](Cc1ccc(OCCCCC2CCNCC2)cc1)C(=O)O	inactive	–
CN1C(C)(C)CC(O)CC1(C)C	inactive	–
O=Cc1cccc(Br)c1	inactive	–
CC(C)=CCC/C(C)=C/C#N	inactive	–
CCOC(=O)C1=NOC(c2ccccc2)(c2ccccc2)C1	inactive	–
O=C1NC(=O)C2CC=CCC12 (stereo not given)	inactive	–
CC1=NS(=O)(=O)c2cc(Cl)ccc2N1	inactive	–
